Results: PubChem BioAssay AID1159580 (chemical genetic matrix, 2015)
Where “and” joins values, the source holds several entries; their conditions need not be identical. Equal values may be shown once. Hit rate of the full screen: of about 5,500 compounds, about 2,000 (36%) were called active. Roughly 18% stayed inconclusive and do not appear here. Cut-off read from the data, not from the text of the source: active = normalized growth mostly below about 0.91 (no sharp cut-off); inconclusive = no clear call, values can overlap the other calls; inactive = mostly above about 0.92. This is one part of the list.

Assay: chemical genetic growth profiling, strain panel (AID 1159580);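 note: tested at 20 µM; growth read once vehicle control cultures reached saturation at 30 °C; 1 = growth at the plate median or of vehicle wells; lower values mean less growth of the strain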
Settings: S. cerevisiae deletion strains, growth OD

With `C[C@]12CCC3C(CC[C@H]4C[C@@H](O)CC[C@]34C)C1CCC2=O` (some centres undefined) the normalized growth (locus YAL021C, strain ccr4, stronger effect = lower value) was 0.854 (active), the normalized growth (locus YAL026C, strain drs2, stronger effect = lower value) was 0.505 (active) and the normalized growth (locus YAL030W, strain snc1, stronger effect = lower value) was 1.01 (inactive). The normalized growth (locus YBL061C, strain skt5, stronger effect = lower value) was 1.02 (inactive), the normalized growth (locus YBR009C, strain hhf1, stronger effect = lower value) was 0.896 (active) and the normalized growth (locus YBR021W, strain FUR4, stronger effect = lower value) was 0.857 (inactive). The normalized growth (locus YBR023C, strain chs3, stronger effect = lower value) was 0.989 (inactive), the normalized growth (locus YBR171W, strain sec66, stronger effect = lower value) was 1.01 (inactive) and the normalized growth (locus YBR229C, strain ROT2, stronger effect = lower value) was 1.02 (inactive). The normalized growth (locus YBR231C, strain swc5, stronger effect = lower value) was 1 (inactive), the normalized growth (locus YBR279W, strain paf1, stronger effect = lower value) was 0.994 (inactive) and the normalized growth (locus YCL011C, strain gbp2, stronger effect = lower value) was 0.937 (inactive). For the same compound, the normalized growth (locus YCL016C, strain dcc1, stronger effect = lower value) was 0.916 (inactive), the normalized growth (locus YCL029C, strain bik1, stronger effect = lower value) was 0.842 (active) and the normalized growth (locus YCL061C, strain MRC1, stronger effect = lower value) was 0.961 (inactive). The normalized growth (locus YCL069W, strain vba3, stronger effect = lower value) was 1.01 (inactive), the normalized growth (locus YCR088W, strain abp1, stronger effect = lower value) was 1.05 (inactive) and the normalized growth (locus YDL005C, strain med2, stronger effect = lower value) was 1.03 (inactive). The normalized growth (locus YDL035C, strain GPR1, stronger effect = lower value) was 0.697 (active), the normalized growth (locus YDL040C, strain nat1, stronger effect = lower value) was 1.05 (inactive) and the normalized growth (locus YDL074C, strain BRE1, stronger effect = lower value) was 0.792 (inactive). The normalized growth (locus YDL101C, strain DUN1, stronger effect = lower value) was 0.918 (inactive), the normalized growth (locus YDL185W, strain tfp1, stronger effect = lower value) was 0.949 (inactive) and the normalized growth (locus YDL192W, strain arf1, stronger effect = lower value) was 0.838 (active). The normalized growth (locus YDR001C, strain nth1, stronger effect = lower value) was 1.05 (inactive), the normalized growth (locus YDR069C, strain doa4, stronger effect = lower value) was 0.979 (inactive) and the normalized growth (locus YDR101C, strain arx1, stronger effect = lower value) was 0.95 (inactive). The normalized growth (locus YDR137W, strain rgp1, stronger effect = lower value) was 0.48 (active), the normalized growth (locus YDR159W, strain sac3, stronger effect = lower value) was 0.938 (inactive) and the normalized growth (locus YDR162C, strain NBP2, stronger effect = lower value) was 0.585 (active). For the same compound, the normalized growth (locus YDR195W, strain ref2) was 1.44 [resistant] (active), the normalized growth (locus YDR297W, strain sur2, stronger effect = lower value) was 1.02 (inactive) and the normalized growth (locus YDR318W, strain mcm21, stronger effect = lower value) was 0.764 (active). For the same compound, the normalized growth (locus YDR334W, strain swr1, stronger effect = lower value) was 1.08 (inactive), the normalized growth (locus YDR335W, strain msn5, stronger effect = lower value) was 1.02 (inactive) and the normalized growth (locus YDR388W, stronger effect = lower value) was 0.935 (inactive). The normalized growth (locus YDR392W, strain spt3, stronger effect = lower value) was 0.224 (active), the normalized growth (locus YDR502C, strain sam2, stronger effect = lower value) was 0.749 (active) and the normalized growth (locus YEL003W, strain gim4, stronger effect = lower value) was 0.977 (inactive). For the same compound, the normalized growth (locus YEL037C, strain rad23, stronger effect = lower value) was 1.03 (inactive), the normalized growth (locus YEL061C, strain CIN8 (second series), stronger effect = lower value) was 1.04 (inactive) and the normalized growth (locus YEL061C, strain CIN8, stronger effect = lower value) was 0.908 (active). For the same compound, the normalized growth (locus YER015W, strain faa2, stronger effect = lower value) was 1.04 (inactive), the normalized growth (locus YER016W, strain bim1, stronger effect = lower value) was 1.03 (inactive) and the normalized growth (locus YER110C, stronger effect = lower value) was 1.03 (inactive). For the same compound, the normalized growth (locus YER111C, strain swi4, stronger effect = lower value) was 1.03 (inactive), the normalized growth (locus YER155C, strain BEM2 (second series), stronger effect = lower value) was 1 (inactive) and the normalized growth (locus YER155C, strain BEM2, stronger effect = lower value) was 0.856 (active). The normalized growth (locus YER167W, strain BCK2, stronger effect = lower value) was 0.872 (active), the normalized growth (locus YFR010W, strain ubp6, stronger effect = lower value) was 0.9 (active) and the normalized growth (locus YGL078C, strain dbp3, stronger effect = lower value) was 0.931 (inactive). The normalized growth (locus YGL086W, strain mad1, stronger effect = lower value) was 0.9 (active), the normalized growth (locus YGL167C, strain pmr1, stronger effect = lower value) was 1.03 (inactive) and the normalized growth (locus YGL173C, strain kem1, stronger effect = lower value) was 0.943 (inactive). The normalized growth (locus YGL227W, strain vid30, stronger effect = lower value) was 1.06 (inactive), the normalized growth (locus YGL240W, strain doc1, stronger effect = lower value) was 0.968 (inactive) and the normalized growth (locus YGL248W, strain PDE1, stronger effect = lower value) was 0.696 (active). For the same compound, the normalized growth (locus YGL253W, strain hxk2, stronger effect = lower value) was 0.87 (active), the normalized growth (locus YGR078C, strain PAC10, stronger effect = lower value) was 0.843 (active) and the normalized growth (locus YGR135W, strain pre9, stronger effect = lower value) was 0.711 (active). For the same compound, the normalized growth (locus YHR013C, strain ard1, stronger effect = lower value) was 0.899 (inactive), the normalized growth (locus YHR027C, strain rpn1, stronger effect = lower value) was 1.03 (inactive) and the normalized growth (locus YHR030C, strain SLT2, stronger effect = lower value) was 0.785 (active) and 0.897 (inactive). The normalized growth (locus YHR079C, strain IRE1 (second series), stronger effect = lower value) was 0.94 (inactive), the normalized growth (locus YHR079C, strain IRE1, stronger effect = lower value) was 0.893 (inactive) and the normalized growth (locus YHR094C, strain hxt1, stronger effect = lower value) was 1.03 (inactive). The normalized growth (locus YHR129C, strain ARP1, stronger effect = lower value) was 0.766 (active), the normalized growth (locus YHR142W, strain chs7, stronger effect = lower value) was 0.853 (active) and the normalized growth (locus YHR200W, strain rpn10, stronger effect = lower value) was 0.883 (active). The normalized growth (locus YIL066C, strain RNR3, stronger effect = lower value) was 0.628 (active), the normalized growth (locus YIL073C, strain SPO22, stronger effect = lower value) was 0.735 (inactive) and the normalized growth (locus YIL125W, strain kgd1, stronger effect = lower value) was 0.98 (inactive). The normalized growth (locus YIR030C, strain dcg1, stronger effect = lower value) was 0.868 (active), the normalized growth (locus YJL092W, strain hpr5, stronger effect = lower value) was 0.988 (inactive) and the normalized growth (locus YJL095W, strain BCK1 (second series), stronger effect = lower value) was 0.923 (inactive). The normalized growth (locus YJL095W, strain BCK1, stronger effect = lower value) was 0.309 (active) and 0.911 (inactive), the normalized growth (locus YJL115W, strain asf1, stronger effect = lower value) was 1.04 (inactive) and the normalized growth (locus YJL129C, strain trk1, stronger effect = lower value) was 0.948 (inactive). For the same compound, the normalized growth (locus YJL134W, strain LCB3, stronger effect = lower value) was 1.02 (inactive), the normalized growth (locus YJL154C, strain vps35, stronger effect = lower value) was 1.06 (inactive) and the normalized growth (locus YJL164C, strain tpk1, stronger effect = lower value) was 0.859 (active). For the same compound, the normalized growth (locus YJL166W, strain qcr8, stronger effect = lower value) was 0.877 (active), the normalized growth (locus YJL168C, strain set2, stronger effect = lower value) was 1.03 (inactive) and the normalized growth (locus YJL187C, strain SWE1 (second series), stronger effect = lower value) was 0.796 (active). The normalized growth (locus YJL187C, strain SWE1, stronger effect = lower value) was 1.03 (inactive), the normalized growth (locus YJR043C, strain POL32, stronger effect = lower value) was 0.895 (inactive) and the normalized growth (locus YJR066W, strain TOR1, stronger effect = lower value) was 0.875 (inactive). For the same compound, the normalized growth (locus YJR075W, strain HOC1, stronger effect = lower value) was 0.857 (active) and the normalized growth (locus YKL009W, strain mrt4, stronger effect = lower value) was 0.832 (active).
